Measured values reported in PubChem BioAssay.
Activity calls are given as the source filed them.

Assays:
[1] = small molecules captured by biotinylated probe aFSTL3 – biochemical, small-molecule microarray, fluorescence 635/667, stem cell growth factor project, primary screen (AID 1064); conditions: higher = more signal;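 note: measures binding of the biotinylated anti-FSTL3 antibody to printed compounds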
[2] = binders from COS7 lysate, DM2A8 probe, primary screen, torsin A project, cell lysate, small-molecule microarray, fluorescence 635/667 (AID 1065); conditions: higher = more signal, COS7 lysate expressing mutant human TOR1A
[3] = small molecules captured by biotinylated probe aFGF2 – biochemical, small-molecule microarray, fluorescence 635/667, stem cell growth factor project, primary screen (AID 1067); conditions: higher = more signal;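 note: measures binding of biotinylated aFGF2 protein to printed compounds on slides; z-score merges feature fluorescence and signal-to-noise across triplicate slides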
[4] = small molecules captured by biotinylated probe aFGF10 – biochemical, small-molecule microarray, fluorescence 635/667, stem cell growth factor project, primary screen (AID 1071); conditions: higher = more signal;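 note: score merges 667 nm spot intensity and signal to noise from triplicate slides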
[5] = target: Neurogenic locus notch homolog protein 2 (Homo sapiens) (UniProt Q04721); experiment: small molecules binding Notch2 protein – biochemical, small-molecule microarray, 635 nm fluorescence, stem cell growth factors, primary screen (AID 1073); conditions: higher = more signal
Chain of Neurogenic locus notch homolog protein 2 (Homo sapiens) (Q04721 whole entry, looked up, canonical isoform): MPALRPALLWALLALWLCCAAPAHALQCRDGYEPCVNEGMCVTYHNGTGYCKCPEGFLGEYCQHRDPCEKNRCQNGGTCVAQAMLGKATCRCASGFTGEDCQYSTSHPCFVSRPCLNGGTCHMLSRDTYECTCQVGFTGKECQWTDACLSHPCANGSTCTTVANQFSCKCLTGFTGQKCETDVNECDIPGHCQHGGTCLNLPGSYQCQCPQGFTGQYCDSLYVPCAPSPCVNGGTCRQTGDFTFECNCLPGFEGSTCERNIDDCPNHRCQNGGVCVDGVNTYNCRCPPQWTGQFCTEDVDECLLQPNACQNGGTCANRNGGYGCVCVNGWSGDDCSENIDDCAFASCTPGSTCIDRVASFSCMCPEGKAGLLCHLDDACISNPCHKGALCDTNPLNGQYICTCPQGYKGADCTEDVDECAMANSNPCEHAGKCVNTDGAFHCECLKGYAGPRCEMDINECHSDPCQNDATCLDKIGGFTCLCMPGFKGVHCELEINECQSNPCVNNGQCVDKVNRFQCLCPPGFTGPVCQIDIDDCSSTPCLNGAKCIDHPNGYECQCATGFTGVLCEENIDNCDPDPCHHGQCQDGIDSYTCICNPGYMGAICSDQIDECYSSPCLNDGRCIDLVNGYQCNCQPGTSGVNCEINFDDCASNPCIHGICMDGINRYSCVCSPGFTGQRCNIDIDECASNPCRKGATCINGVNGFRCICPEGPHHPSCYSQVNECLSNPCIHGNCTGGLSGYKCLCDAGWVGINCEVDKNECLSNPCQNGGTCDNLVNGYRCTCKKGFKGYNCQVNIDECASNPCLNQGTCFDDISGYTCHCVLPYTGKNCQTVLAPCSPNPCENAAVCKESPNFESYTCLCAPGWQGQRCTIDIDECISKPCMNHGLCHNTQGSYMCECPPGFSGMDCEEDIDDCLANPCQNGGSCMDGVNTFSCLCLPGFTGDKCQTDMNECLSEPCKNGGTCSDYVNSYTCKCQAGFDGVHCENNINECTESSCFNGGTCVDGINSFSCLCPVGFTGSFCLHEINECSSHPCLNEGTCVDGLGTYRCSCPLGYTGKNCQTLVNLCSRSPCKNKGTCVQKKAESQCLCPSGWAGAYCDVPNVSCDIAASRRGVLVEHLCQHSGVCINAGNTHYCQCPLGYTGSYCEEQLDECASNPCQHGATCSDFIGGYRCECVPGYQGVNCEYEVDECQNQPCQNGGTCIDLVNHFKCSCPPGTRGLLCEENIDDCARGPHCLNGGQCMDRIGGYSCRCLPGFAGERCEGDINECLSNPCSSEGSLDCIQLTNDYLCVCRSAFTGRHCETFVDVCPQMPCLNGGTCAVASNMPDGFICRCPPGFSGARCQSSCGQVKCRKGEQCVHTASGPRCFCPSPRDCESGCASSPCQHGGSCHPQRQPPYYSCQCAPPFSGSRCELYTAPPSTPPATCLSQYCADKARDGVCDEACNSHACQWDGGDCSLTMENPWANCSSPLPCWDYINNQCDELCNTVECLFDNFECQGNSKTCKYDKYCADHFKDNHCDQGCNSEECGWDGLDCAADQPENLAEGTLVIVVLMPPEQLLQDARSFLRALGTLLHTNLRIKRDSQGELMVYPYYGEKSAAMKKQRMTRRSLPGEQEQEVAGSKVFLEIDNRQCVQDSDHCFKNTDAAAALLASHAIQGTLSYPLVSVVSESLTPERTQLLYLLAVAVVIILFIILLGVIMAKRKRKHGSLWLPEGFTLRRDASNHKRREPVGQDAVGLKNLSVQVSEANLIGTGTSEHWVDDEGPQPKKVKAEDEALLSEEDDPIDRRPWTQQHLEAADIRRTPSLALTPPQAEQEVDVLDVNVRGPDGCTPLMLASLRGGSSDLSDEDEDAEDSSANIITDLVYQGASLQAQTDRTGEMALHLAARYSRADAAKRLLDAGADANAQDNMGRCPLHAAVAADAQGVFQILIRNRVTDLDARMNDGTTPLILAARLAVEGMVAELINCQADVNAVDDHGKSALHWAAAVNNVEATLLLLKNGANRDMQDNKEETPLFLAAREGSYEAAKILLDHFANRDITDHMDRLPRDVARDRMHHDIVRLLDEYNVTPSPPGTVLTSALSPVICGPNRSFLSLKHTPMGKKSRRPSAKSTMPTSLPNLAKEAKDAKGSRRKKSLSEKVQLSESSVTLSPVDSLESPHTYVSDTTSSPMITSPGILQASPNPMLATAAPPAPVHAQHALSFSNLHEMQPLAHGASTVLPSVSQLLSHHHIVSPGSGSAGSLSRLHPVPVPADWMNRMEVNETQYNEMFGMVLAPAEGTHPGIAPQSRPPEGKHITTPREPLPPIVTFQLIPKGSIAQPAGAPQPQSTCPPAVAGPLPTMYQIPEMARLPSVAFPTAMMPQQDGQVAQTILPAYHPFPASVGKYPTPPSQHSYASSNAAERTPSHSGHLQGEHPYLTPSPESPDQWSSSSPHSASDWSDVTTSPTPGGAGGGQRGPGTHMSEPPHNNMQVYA

[6] = target: Pro-neuregulin-1, membrane-bound isoform (Homo sapiens) (UniProt Q02297); experiment: small molecules binding neuregulin-1 protein – biochemical, small-molecule microarray, fluorescence 635/667, psychiatric disease protein project, primary screen (AID 1075); conditions: NRG1 binding, 635 nm fluorescence, higher = more signal;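 note: score combines 667 nm spot fluorescence with signal to noise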
Chain of Pro-neuregulin-1, membrane-bound isoform (Homo sapiens) (Q02297 whole entry, looked up, the tested form may be a part, canonical isoform): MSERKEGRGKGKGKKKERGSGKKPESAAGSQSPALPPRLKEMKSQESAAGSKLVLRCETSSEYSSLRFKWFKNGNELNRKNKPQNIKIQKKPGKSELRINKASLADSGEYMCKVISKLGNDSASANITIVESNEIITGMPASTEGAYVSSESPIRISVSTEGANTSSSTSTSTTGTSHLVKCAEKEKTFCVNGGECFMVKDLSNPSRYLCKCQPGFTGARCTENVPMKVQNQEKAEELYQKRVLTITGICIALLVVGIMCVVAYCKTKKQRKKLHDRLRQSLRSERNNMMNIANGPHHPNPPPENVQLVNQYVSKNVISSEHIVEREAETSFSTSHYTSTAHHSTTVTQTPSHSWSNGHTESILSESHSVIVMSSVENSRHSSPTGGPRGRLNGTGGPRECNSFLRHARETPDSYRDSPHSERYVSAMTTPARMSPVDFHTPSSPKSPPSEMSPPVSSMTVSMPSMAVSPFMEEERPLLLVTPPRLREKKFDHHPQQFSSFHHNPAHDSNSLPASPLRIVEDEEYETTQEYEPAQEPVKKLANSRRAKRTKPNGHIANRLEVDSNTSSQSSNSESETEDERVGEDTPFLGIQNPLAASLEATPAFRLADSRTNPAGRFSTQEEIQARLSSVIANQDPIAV

[7] = test system: Neuregulin-1 EGF-like domain; experiment: small molecules binding NRG1 EGF domain – biochemical, small-molecule microarray, 635 nm fluorescence, primary screen (AID 1081); conditions: higher = more signal;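 note: binding of the protein to compounds printed on small-molecule microarray slides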
[8] = FRG1 expression reporter modulators in myotubes – cell-based, C2C12 myotubes, firefly/Renilla luciferase, luminescence, FRG1 inhibition for FSHD, primary screen (AID 1084); conditions: FRG1 promoter luciferase, higher = more signal, called active from +8 up or from −8 down
[9] = small molecules captured by biotinylated probe aFST – biochemical, small-molecule microarray, fluorescence 635/667, stem cell growth factor project, primary screen (AID 1086); conditions: higher = more signal;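 note: score merges 667 nm fluorescence with signal-to-noise of each printed compound spot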
[10] = binders of probe aHhip on microarray, primary screen, stem cell growth factor project, biochemical, small-molecule microarray, fluorescence 635/667 (AID 1087); conditions: higher = more signal;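 note: score merges spot fluorescence at 667nm with spot signal to noise ratio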
[11] = test system: PRMT1 (protein arginine N-methyltransferase 1); experiment: small molecules binding arginine methyltransferase PRMT1 – biochemical, small-molecule microarray, 635 nm fluorescence, primary screen (AID 1088); conditions: higher = more signal;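 note: binding of Prmt1 protein to compounds spotted on small-molecule microarray slides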
[12] = growth effects on S. cerevisiae YJM789 – YJM789 clinical isolate, OD600, 24 h, basal, primary screen (AID 1089); conditions: higher = more signal, called active from +8 up or from −8 down;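 note: growth of clinical yeast isolate S. cerevisiae YJM 789 seeded 1000 cells per well; test concentration not given here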
[13] = S. pombe growth modifiers, basal conditions – strain 972, OD600, 24 h, no modulator, primary screen (AID 1090);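 note: basal condition with compound alone and no growth modifier present; test concentration not given here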; conditions: S. pombe 972 growth, higher = more signal, called active from +8 up or from −8 down
[14] = budding yeast growth modifiers under rapamycin – strain BY4716, OD600, 96 h, primary screen (AID 1091); note: test concentration not given here; conditions: S. cerevisiae BY4716 + rapamycin, higher = more signal, called active from +8 up or from −8 down
[15] = target: Torsin-1A-interacting protein 2 (Homo sapiens) (UniProt Q8NFQ8); experiment: small molecules binding lysate-expressed LULL1 – cell lysate, human LULL1 lysate, 635/667 nm fluorescence, primary screen (AID 1092); conditions: small-molecule microarray, hLULL1 lysate binding, 635 nm fluorescence; higher = more signal;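 note: probe is lysate of COS7 cells overexpressing human LULL1; score merges per-feature 667 nm fluorescence with signal-to-noise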
Chain of Torsin-1A-interacting protein 2 (Homo sapiens) (Q8NFQ8 whole entry, looked up): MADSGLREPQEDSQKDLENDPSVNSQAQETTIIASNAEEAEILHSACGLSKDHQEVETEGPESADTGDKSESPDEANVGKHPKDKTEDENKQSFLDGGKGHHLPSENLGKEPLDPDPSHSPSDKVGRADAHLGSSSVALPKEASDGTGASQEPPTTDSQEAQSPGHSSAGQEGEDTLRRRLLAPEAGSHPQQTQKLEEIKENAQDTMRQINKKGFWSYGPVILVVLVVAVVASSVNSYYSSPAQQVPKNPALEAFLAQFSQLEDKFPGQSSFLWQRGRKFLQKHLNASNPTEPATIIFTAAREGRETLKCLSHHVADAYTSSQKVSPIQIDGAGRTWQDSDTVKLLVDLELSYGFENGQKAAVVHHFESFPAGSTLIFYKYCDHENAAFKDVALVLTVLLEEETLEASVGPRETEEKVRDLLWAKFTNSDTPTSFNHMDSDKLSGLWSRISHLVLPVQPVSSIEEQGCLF

[16] = optical density change of DRC41 E. coli – strain DRC41, OD650, 24 h, E. coli filamentation project, primary screen (AID 1093);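 note: MC1000 strain lacking acrAB efflux and sulA so SOS filamentation is blocked; test concentration not given here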; conditions: E. coli DRC41 growth, higher = more signal, called active from +8 up or from −8 down
[17] = probe aLefty2 binding to arrayed compounds – biochemical, biotinylated probe, 635/667 nm fluorescence, primary screen (AID 1094); conditions: small-molecule microarray, higher = more signal;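 note: score merges spot fluorescence near 667 nm with spot signal-to-noise ratio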
[18] = test system: Noggin (protein binding on small-molecule microarray); experiment: small molecules binding Noggin protein – biochemical, 635/667 nm fluorescence, primary screen (AID 1095); conditions: 635 nm fluorescence, higher = more signal;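 note: score merges 667 nm feature fluorescence with signal to noise over triplicate slides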
[19] = target: Neurogenic locus notch homolog protein 3 (Homo sapiens) (UniProt Q9UM47); experiment: small molecules binding NOTCH3 protein – biochemical, 635/667 nm fluorescence, primary screen (AID 1096); conditions: small-molecule microarray, 635 nm fluorescence, higher = more signal
[20] = probe aEGFR binding to arrayed compounds – biochemical, biotinylated probe, 635/667 nm fluorescence, primary screen (AID 1097); conditions: small-molecule microarray, higher = more signal;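 note: probe is a biotinylated anti-EGFR antibody binding compounds printed on slides; score combines fluorescence near 667 nm and signal to noise of each spot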

| Compound | composite z-score [1] | composite z-score [2] | composite z-score [3] | composite z-score [4] | composite z-score [5] | composite z-score [6] | composite z-score [7] | z-score [8] | composite z-score [9] | composite z-score [10] | composite z-score [11] | z-score [12] | z-score [13] | z-score [14] | composite z-score [15] | z-score [16] | composite z-score [17] | composite z-score [18] | composite z-score [19] | composite z-score [20] |
| --- | --- | --- | --- | --- | --- | --- | --- | --- | --- | --- | --- | --- | --- | --- | --- | --- | --- | --- | --- | --- |
| COC(=O)[C@@]1(Cc2ccc(F)cc2)[C@H]2c3cc(C(=O)N4CCCC4)n(CCSCCO)c3C[C@H]2CN1C(=O)c1ccccc1 | 0.349 | -0.366 | 0.157 | 0.359 | 1.53 | 1.82 | 1.32 | -0.0476 (inactive) | 1.21 | -0.174 | -0.665 | 0.856 (inactive) | 1.25 (inactive) | 0.727 (inactive) | 3.54 | -0.0319 (inactive) | 0.314 | -0.906 | 0.225 | 0.0726 |
| CC(C)C[C@@H]1NC(=O)[C@@H]2C[C@H](C(=O)NCCCCCNC(=O)CS)[C@H](c3ccc(O)cc3)N2C1=O | 0.0099 | 1.8 | -0.0986 | -0.435 | 0.0232 | 1.75 | 1.17 | 2.98 (inactive) | -0.265 | -0.0994 | 1.16 | -2.18 (inactive) | 0.0046 (inactive) | -1.65 (inactive) | 2.21 | 1.52 (inactive) | -0.0437 | 0.73 | 0.313 | -0.0493 |
| O=C/C=C/c1ccc(-c2ccccc2)cc1 | 0.4 | -0.0761 | -0.0785 | 0.182 | -0.327 | -0.727 | -0.836 | 2.7 (inactive) | -0.0543 | 0.21 | -0.645 | -25.4 (active) | -19.9 (active) | -5.08 (inactive) | -0.7 | -0.168 (inactive) | -0.103 | -0.339 | -0.586 | -0.15 |
| C=C(CC1([C@@H](NP(=O)(c2ccccc2)c2ccccc2)[C@H]2C[C@@H]2CCCC)CC1)c1cccc(OC)c1 | 0.511 | -0.411 | 0.112 | 0.343 | 1.47 | 0.0917 | 0.737 | 1.5 (inactive) | 1.66 | 0.579 | -0.155 | 0.557 (inactive) | 0.832 (inactive) | 1.82 (inactive) | 1.66 | -0.768 (inactive) | 0.179 | -0.239 | 0.36 | -0.0563 |
